The list is not random: actives were taken first. Their share in the collection is about 4.6%.
TRHR enhancer = qHTS for Small Molecule Agonists and Allosteric Enhancers of Human TRH Receptor: Primary Screen for Enhancers; enhancement, % at 2 µM; 360,000 tested, 0.66% active; TRHR cells, fluo-8 calcium fluorescence, EC20 TRH enhancement; AID 493056, 2011; in the data active = enhancement above about 30%
Target sequence (P34981 whole entry, looked up): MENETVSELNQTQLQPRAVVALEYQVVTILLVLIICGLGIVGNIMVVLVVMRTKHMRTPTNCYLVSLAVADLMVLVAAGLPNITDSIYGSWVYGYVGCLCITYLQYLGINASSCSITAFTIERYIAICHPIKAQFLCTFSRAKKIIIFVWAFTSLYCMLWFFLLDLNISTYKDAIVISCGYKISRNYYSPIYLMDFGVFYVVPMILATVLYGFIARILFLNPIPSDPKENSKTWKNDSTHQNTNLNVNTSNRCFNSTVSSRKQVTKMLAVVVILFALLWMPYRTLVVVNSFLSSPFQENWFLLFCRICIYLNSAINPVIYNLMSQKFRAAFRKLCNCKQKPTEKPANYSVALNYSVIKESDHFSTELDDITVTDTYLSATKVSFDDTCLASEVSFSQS
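TRHR-expressing cells loaded with fluo-8 calcium dye were read kinetically (ex 480/em 530) during compound addition, then stimulated with an EC20 of TRH (10 nM final). Enhancement of the Gq-mediated intracellular calcium response was scored.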
TRHR agonist = qHTS for Small Molecule Agonists and Allosteric Enhancers of Human TRH Receptor: Primary Screen for Agonists. Thyrotropin-releasing hormone receptor (Homo sapiens), P34981. TRHR cells, calcium flux fluo-8, FDSS agonist mode. activation, % at 2 µM. 360,000 tested, 0.18% active
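Read-out: compound-evoked intracellular calcium rise in TRHR cells, fluo-8 dye, kinetic FDSS fluorescence at 1 s/cycle following a 10-cycle baseline. Cells cultured overnight before dye loading (30 min–1.5 h, RT).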
D1 antagonist = Antagonist of Human D 1 Dopamine Receptor: qHTS; D(1A) dopamine receptor (Homo sapiens), P21728; HEK293 TREx D1 cells, calcium flux, dopamine EC80; hits give low values; activity change, negative = inhibition, % at 10 µM; 360,000 tested, 3.2% active; AID 504652, 2011; in the data active = activity change below about -30%
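Allosteric or orthosteric antagonism assessed as attenuation of the calcium response to EC80 dopamine, added 180 s after compound, in induced HEK293 Trex D1 cells loaded with no-wash calcium dye.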
D1 agonist = Allosteric Agonists of the Human D1 Dopamine Receptor: qHTS | D(1A) dopamine receptor (Homo sapiens), P21728 | HEK293 T-REx D1 cells, calcium flux, agonist mode | activation, % at 2 µM | 360,000 tested, 1% active | AID 504660, 2011
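Agonism was scored from calcium flux recorded over 180 s (1 read/s) after pintool compound addition, following a 10-cycle baseline. Cells were inducible force-coupled HEK293 TREx D1, plated overnight at 30 C and loaded with no-wash calcium dye.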
D1 PAM = Potentiators of Human D1 Dopamine Receptor: qHTS. D(1A) dopamine receptor (Homo sapiens), P21728. HEK293 TREx D1 cells, calcium flux, dopamine EC20 potentiation. 360,000 tested, 0.036% active. potentiation, % at 10 µM. AID 504651, 2011; in the data active = potentiation above about 30%
Numbers stand for hits; – = inactive; · = not tested or not shown. Cut-off read from the data, not from the text of the source, unless noted: active = activation above about 30%; inactive = the rest.

SMILES	TRHR enhancer	TRHR agonist	D1 antagonist	D1 agonist	D1 PAM
Cc1cccc(C)c1-n1cccc1/C=C1/C(=N)N2C(=NC1=O)SN=C2S(C)(=O)=O	–	–	-66	–	–
CC(C)c1ccc(-c2noc(SCC(=O)N(C)c3ccc(F)cc3)n2)cc1	–	–	–	50	–
CCOc1ccc(/C=C2/SC(=S)N(C(C(=O)O)c3ccccc3)C2=O)cc1OCC (stereo unspecified)	–	–	–	–	–
CCOC(=O)C1=C(c2ccccc2)N=c2s/c(=C\c3ccco3)c(=O)n2C1c1cccs1 (stereo unspecified)	–	–	–	–	–
O=C(Oc1ccc(Cl)c2cccnc12)c1cccnc1	–	–	–	–	–
CN(C)c1ccc(/C=C/c2ccncc2)cc1	–	–	–	–	–
CCOc1ccccc1NS(=O)(=O)c1ccc2[nH]c(=O)[nH]c2c1	–	–	–	–	–
CC(=O)Nc1ccccc1C(=O)N1CCN(Cc2ccccc2)CC1	–	–	–	–	–
O=S(=O)(Nc1cccc(C(F)(F)F)c1)c1ccc(NS(=O)(=O)c2ccc3c(c2)OCCO3)cc1	–	–	–	–	–
COc1cccc(CSc2nc3n(n2)C(CC(C)C)C(C(=O)Nc2ccccc2C)=C(C)N3)c1 (stereo unspecified)	–	–	–	–	–
CCN(CC)CCNC(=O)c1ccc2c(=O)n(C3CCCC3)c(=S)[nH]c2c1	–	–	-40	30	–
Cc1[nH]c2ccccc2c1SCCNC(=O)c1ccc(F)cc1	–	–	-34	–	–
CC(C)Cn1c(N)c(C(=O)CSc2nncs2)c(=O)n(C)c1=O	–	–	–	–	–
Cc1nnc(N2C(=O)C(O)=C(C(=O)c3ccco3)C2c2ccc(C(C)(C)C)cc2)s1 (stereo unspecified)	–	–	–	–	–
CC(C)[C@H](NC(=O)c1ccccc1F)C(=O)NCc1ccc(S(N)(=O)=O)cc1	–	–	–	–	–
Oc1ccc(Cl)cc1CNCc1ccc(Cl)nc1	–	–	·	41.6	–
CCN1CCCC1CNC(=O)Cn1nc(C)n2c(cc3cc(F)ccc32)c1=O (stereo unspecified)	35	–	–	–	–
Cc1cccc(-c2noc(-c3cc(C(C)C)[nH]n3)n2)c1	–	–	–	42	–
CC1=CC(C)(C)N(C(=O)c2ccccc2)c2ccc(C)cc21	–	–	–	57	–
O=C(/C=C/c1ccco1)Nc1ccc(-c2nc3ccccc3[nH]2)cc1	–	–	–	–	–
c1ccc(-c2ccccc2OCCCCn2ccnc2)cc1	–	–	–	–	–
Fc1ccc(Nc2nc3nonc3nc2Nc2cccc(C(F)(F)F)c2)cc1	–	–	-37	–	–
Clc1ccc(CNc2ccc(CNc3ncn[nH]3)cc2)c(Cl)c1	–	–	-46	–	–
COc1ccc(N)c2c1C(=O)c1ccccc1C2=O	–	–	–	–	–
CCc1cccc(NC(=O)C(Cc2ccccc2)NS(=O)(=O)c2ccc3c(c2)oc(=O)n3C)c1 (stereo unspecified)	–	–	–	31	–
SMILES	TRHR enhancer	TRHR agonist	D1 antagonist	D1 agonist	D1 PAM
COc1ccc(/C=C/C(=O)OCC(=O)Nc2cc(C(N)=O)cc(C(N)=O)c2)cc1	–	–	–	–	–
COC(=O)c1cc(S(=O)(=O)NCCN2CCN(c3ccccc3F)CC2)c[nH]1	–	–	-43	–	–
O=S(=O)(c1ccc(F)cc1)N1CCC(N2CCCCCC2)CC1	–	–	–	–	–
COc1ccc2c(c1)CCCN2C(N)=Nc1ccc(Cl)cc1	–	–	-44	49	–
O=C(NCCc1nnc2ccc(N3CCCCCC3)nn12)c1ccccc1	–	–	-31	41	–
CCc1cc2c(=O)c(-c3nc4ccccc4n3C)coc2c(CN2CCCCC2C)c1O (stereo unspecified)	–	–	–	–	–
O=C(Nc1ccccc1F)c1ccc(-n2cncn2)nc1	–	–	–	–	–

Bioassay records (PubChem)
